# Screens: PubChem BioAssay, National Center for Advancing Translational Sciences (NCATS)
# VACV Venus inh: vaccinia inhibition (Venus reporter). Vaccinia virus Venus reporter expression, fluorescence. Potency, µM (top dose mostly 36.5 µM), without a hit: at the top dose activity change, negative = inhibition, actives largely listed as inhibitors. 330,000 compounds, 0.46% hits. AID 720580; calls by dose curve; tested in A549 cells; note: potency is the fitted concentration of half-maximal effect; nearly all actives have a fitted effect of over 30% in size
# FMDV antiviral: foot and mouth disease virus antiviral activity; FMDV antiviral cell-based qHTS; Potency, µM (doses to about 57.9 µM), for inactives: top-dose activity change, negative = inhibition, hits mostly inhibitors; 410,000 compounds, 1.2% hits; calls by dose curve; tested in HEK293T cells; note: read-out not given here; potency is the fitted concentration of half-maximal effect; nearly all actives have a fitted effect of over 45% in size
# VACV mCherry inh: inhibitors of vaccinia virus infection (mCherry reporter signal); 310,000 compounds, 0.63% hits; Vaccinia virus mCherry reporter infection, fluorescence; AID 720579; Potency, µM (series often up to 36.5 µM), for the others: top-dose activity change, negative = inhibition, actives largely listed as inhibitors; calls by dose curve; tested in A549 cells; note: potency is the fitted concentration of half-maximal effect; nearly all actives have a fitted effect of over 35% in size
# HCMV inh: blocks human cytomegalovirus replication | HFF cells, HCMV-luciferase reporter, 72 h; hits give low values | activity change, negative = inhibition, % at 57.5 µM | 410,000 compounds, 4.5% hits; in the data active = activity change below about -60%; inconclusive = no clear call, values can overlap the other calls; inactive = above about -39%
#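 After 16 h attachment at 37C, HFF cells received test compound and HCMV-luciferase (1 PFU/cell); reporter luminescence read 72 h later, data normalized against buffer-only and known inhibitor Salinomycin.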
# HCV inhibitor: inhibitors of hepatitis C virus infection. Huh7.5.1 HCVcc-Cre infection, luciferase reporter, 44 h. AID 651820. Potency, µM (series often up to 41.8 µM), for the others: at the top dose activity change, negative = inhibition, usual class: inhibitors. 340,000 compounds, 3.4% hits; note: potency is the fitted concentration of half-maximal effect
#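 Whole-lifecycle infectious HCVcc-Cre system; cells 1,000/well, compound then virus (~0.5 moi) added 4 h after plating, 44 h culture. Luciferase read 15 sec following 15 min substrate incubation, room temp.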
# FBPA Giardia inh: blocks Giardia fructose-bisphosphate aldolase activity; purified Giardia FBPA; 290,000 compounds, 0.71% hits; AID 2451; Potency, µM (titrated, usually from 59.6 µM), inactives show at the top dose activity, negative = inhibition, actives largely listed as inhibitors; A8B2U2; note: potency is the fitted concentration of half-maximal effect; nearly all actives have a fitted effect of over 55% in size
# Target sequence (A8B2U2 whole entry, looked up): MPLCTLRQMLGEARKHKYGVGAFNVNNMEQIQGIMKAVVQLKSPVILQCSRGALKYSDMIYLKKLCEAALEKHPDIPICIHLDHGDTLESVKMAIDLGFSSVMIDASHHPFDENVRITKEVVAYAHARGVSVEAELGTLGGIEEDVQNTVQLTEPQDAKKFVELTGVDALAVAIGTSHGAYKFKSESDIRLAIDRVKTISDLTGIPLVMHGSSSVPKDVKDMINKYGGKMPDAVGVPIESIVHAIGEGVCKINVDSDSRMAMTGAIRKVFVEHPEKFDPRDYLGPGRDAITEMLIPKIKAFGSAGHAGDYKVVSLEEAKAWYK
#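 Giardia FBPA (40 nM reagent) was preincubated 10 min at RT with compound (up to 57.5 uM final), then substrate plus GAPDH/TPI/NAD/arsenate coupling system with diaphorase/resazurin was added; resorufin fluorescence (525/598 nm) was read after 20 min.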
# * hit, by the source's call; i = inactive; ? = inconclusive; · = no result shown; ! = not confirmed by another sample; [ ] = remark or other dose. Most compounds without a hit are left out; they make up all but 7.5% or so of the library. Unless noted, calls come from the whole dose curve; as a rule, active = well fitted curve in the direction sought with a large enough effect; inconclusive = small, poorly fitted or top-dose-only effect, or another doubt; inactive = no such curve, though single readings can be large; an effect the other way counts as inactive or inconclusive. % is set by controls: 0 for no effect and ±100 for the full control effect.
SMILES,VACV Venus inh,FMDV antiviral,VACV mCherry inh,HCMV inh,HCV inhibitor,FBPA Giardia inh
CC(=O)Nc1ccc(/C=N/NC(=O)c2cc3cc(C)ccc3nc2C)cc1,-5%,-1%,-11%,-8,-1%,0%
COc1ccc(NC(=O)CSc2ncccc2C(=O)OC(C)C)cc1OC,?,?,-29%,-87*,7.9µM*,?
Clc1ncnc2scc(-c3ccccc3)c12,-9%,·,-22%,13,3%,1%
COc1ccccc1NC(=O)C(C)OC(=O)CCNS(=O)(=O)c1ccc(C)c(C)c1 (stereo not given),-15%,0%,0%,-7,-8%,·
CCc1ccccc1NC(=O)CSc1ncc(S(=O)(=O)c2ccc(C(C)C)cc2)c(N)n1,-9%,?,2%,-29,·,·
COc1ccc2nc(NC(=O)c3nc(S(=O)(=O)Cc4ccc(C)cc4)ncc3Cl)sc2c1,-6%,-9%,i,-100*,·,·
COc1cccc(C2CC(=O)N3CN(c4cccc(Cl)c4C)CSC3=C2C#N)c1OC (stereo not given),1%,-5%,42%,12,13%,?
Cc1ccc(S(=O)(=O)N2CCOCC2)cc1C(=O)N1c2ccccc2Sc2ccccc21,-24%,-27%,·,-39,10µM*,-7%
CC(Nc1nc(-c2ccc(F)cc2)cs1)c1nc2cc(Cl)c(Cl)cc2n1CCCO (stereo not given),?,-15%,10µM*,3,?,·
Cc1cc(=O)[nH]c(N/N=C/c2ccccn2)n1,?,51%,?,-100*,1µM*,?
COCC(=O)Nc1cc(C(=O)NC2Cc3ccccc3C2)cc2nc(-c3cccnc3)n(C)c12,7%,4%,-13%,·,·,·
Cc1ccc(-c2csc3nc(C)n(N)c(=O)c23)cc1,·,6%,·,-86*,7%,4%
COC(=O)c1cc(-c2ccc(S(=O)(=O)N3CCCCC3)cc2)c(C(F)(F)F)s1,·,-30%,·,-23,-16%,1%
O=C(CSc1cccc2cccnc12)N1CCCC1,11µM*,?,11µM*,?,0.71µM*,-8%
C=CCN=C1S/C(=C\c2ccc(Cl)cc2)C(=O)N1CC=C,-8%,-20%,0%,-84*,-6%,-2%
Nc1ccccc1C(=O)/C=C\c1ccc2c(c1)OCO2,·,·,·,·,·,1%[12.9 µM]
Cc1cc(-c2ccc(S(=O)(=O)N3CCCCC3)s2)on1,·,-11%,·,0,-6%,0%
Cc1cccc(NC(=S)/N=C(\N)Nc2nc(C)c3ccc(C)cc3n2)c1,?,-24%,?,-33,2µM*,10%
CCOc1ccccc1N(CC(=O)NC1CCCCC1)S(=O)(=O)c1ccc(C)cc1,-17%,15%,-25%,-77*,-13%,-5%
COC(=O)c1ccc(C(=O)N(Cc2ccccc2)c2ccccc2)cc1,-21%,30%,-8%,21,?,8%
CCN(CC)S(=O)(=O)c1ccc(-c2nnc(SCC(=O)N3c4ccccc4CC3C)o2)cc1 (stereo not given),?,0%,0.63µM*,-13,-22%,8%
Nc1nc2c(ncn2[C@@H]2O[C@H](CNCc3ccc(Oc4cc(-n5cccn5)ncn4)cc3)[C@@H](O)[C@H]2O)c(=O)[nH]1,0%,-2%,i,30,·,·
CCCN(CCC)CCNC(=O)c1cc(-c2ccc(Br)s2)nc2ccccc12,-19%,-13%,-6%,?,·,·
Cc1cc([N+](=O)[O-])ccc1NC(=O)CSc1nccn1C,-9%,-5%,-17%,-4,·,·
Cc1ccc(S(=O)(=O)N2CCCc3cc(NC(=O)c4c(F)cccc4F)ccc32)cc1,-23%,-8%,-9%,-69*!,10µM*,·
SMILES,VACV Venus inh,FMDV antiviral,VACV mCherry inh,HCMV inh,HCV inhibitor,FBPA Giardia inh
CCOC(=O)N1CCN(Cc2nc3cc(NC(=O)c4ccccc4Cl)ccc3n2C(C)C)CC1,?,?,-17%,-90*,·,·
CC(/C=N/n1c(COc2ccccc2)n[nH]c1=S)=C\c1ccco1,-10%,-17%,i,2,9%,15%
O=C(NCc1cccnc1)C1CCCN(Cc2cnn(-c3ccccc3)c2-n2cccc2)C1 (stereo not given),·,21%,·,-10,-12%,1%
CC(/C=N/NC(=O)c1cc(-c2ccc(Cl)cc2)nc2ccccc12)=C\c1ccco1,?,-5%,?,-83*,?,?
C#CCOCCOCCOCCNc1nc(N2CCN(C(=O)CCCCCCCCCCNC(=O)[C@H](CCCCN)n3cc(C)nn3)CC2)nc(N2CCN(C(=O)CCCCCCCCCCNC(=O)[C@@H]([C@H](C)O)n3cc(C)nn3)CC2)n1,11µM*,-13%,?,·,2.8µM*,·
CCOC(=O)c1c(NC(=O)C(c2ccccc2)c2ccccc2)sc2c1C1CCN2CC1,·,-18%,·,-65*,?,-15%
COc1ccc(C(=O)c2c(N)sc3c2CCN(C(=O)OC(C)(C)C)C3)cc1,-19%,?,?,-84*,?,-18%
COc1ccc(C2CC(=O)N(CC(=O)Nc3ccc(C)c(Cl)c3)c3ccccc3S2)cc1OC (stereo not given),?,-8%,?,6,·,·
COc1cccc(/C=N/n2c(-c3ccco3)nc3ccccc3c2=O)c1,-19%,?,22%,-64*,?,1%
COc1ccc2c(CNCCc3ccc(SC)cc3)c(C(=O)O)n(Cc3ccc(F)cc3)c2c1,-30%,-18%,?,-74*,·,·
NC(=O)NN=C1c2cc(S(=O)(=O)N3CCOCC3)ccc2-c2ccc(S(=O)(=O)N3CCOCC3)cc21,-18%,·,-1%,·,·,·
Cc1noc(C)c1COC(=O)c1cc(=O)[nH]c2ccccc12,-13%,0%,·,?,-1%,4%
Cc1cccc(-c2noc(-c3ccccc3OCC(=O)Nc3ccccc3[N+](=O)[O-])n2)c1,-18%,-7%,-3%,6,·,·
CCOC(=O)C(C)Oc1cccc2c(=O)n(CC(=O)NCc3ccc4c(c3)OCO4)ccc12 (stereo not given),?,-12%,100µM*,22,-29%,1%
Cn1cc(C(=O)c2ccc(Cl)cc2Cl)cc1C(=O)N/N=C(\N)COc1ccc(F)cc1,?,?,·,-4,10µM*,23%
CCC(NC(=O)Nc1nccs1)(C(F)(F)F)C(F)(F)F,-24%,-10%,·,-16,15%,0%
Cc1cccc(NC(=O)c2cccc(NC(=O)c3ccco3)c2)c1,-22%,8%,i,-1,-4%,·
O=[N+]([O-])c1ccc(-c2ccc(S(=O)(=O)NCCN3CCCC3)cc2)cc1,-19%,-24%,-47%,-71*,10µM*,0%
Clc1ccc(-c2nn3c(-c4cc(-c5ccccc5)n[nH]4)nnc3s2)cc1,-14%,·,21%,·,·,·
Oc1ccccc1/C=N/Nc1ncc(Br)cn1,?,49%,?,-98*,?,-5%
